Measurements as given in PubChem BioAssay (EPA / NIEHS).
Calls of active or inactive are those of the source. Rule for the calls: active = hit-call score of the fitted dose curve at least 0.9, where 1 is the maximum; inactive = score below 0.9.

Test: UKN2_HCS_IMR90_neural_migration: University of Konstanz (UKN) Leist Lab Neural Crest Cell Migration Assay in human induced IMR90 Pluripotent Stem Cells (UKN2) (AID 2284204)
Conditions: actives raise or lower the signal
Method: UKN2_HCS_IMR90 is a cell-based, multiplexed-readout assay screening for neural crest cell migration and cell viability that uses IMR90 (neural crest cells differentiated from iPSC), a human embryo cell line, with measurements taken at […] after chemical dosing in a microplate: 96-well plate. UKN2, also known as cMINC, is an assay that uses IMR90 cells (neural crest cells differentiated from iPSC) as a model of neural crest cell migration. 24 hr after cell seeding, cell migration was initiated and proceeded for 24 hr. Then, chemical was applied, and after 24 hr of exposure migration and viability were assessed using high-content imaging of cells stained with calcein-AM and Hoechst H-33342.UKN2_HCS_IMR90_neural_migration is an assay component measured from the UKN2_HCS_IMR90 assay. It is designed to make measurements of neural crest cell migration, a form of morphology reporter, as detected with Fluorescence intensity signals by HCS Fluorescent Imaging.The assay endpoint UKN2_HCS_IMR90_neural_migration was analyzed with bidirectional fitting relative to DMSO as the negative control and baseline of activity. Using a type of morphology reporter, gain or loss-of-signal activity can be used to understand developmental effects. To generalize the intended target to other relatable targets, this assay endpoint is annotated to the neurodevelopment intended target family, where the subfamily is neural crest cell migration.
The wells are coated with PLO/laminin/fibronectin. Then, silicone stoppers are placed into the wells of a 96-well plate. Cells are seeded around the stoppers and allowed to attach for 24 hours. Day 0: The silicone stoppers are removed and the medium is replaced with pre-warmed, fresh N2-S medium containing the cytokines EGF and FGF. Cells are allowed to migrate into the cell free area. Day 1: 25 ul of the 5x concentrated toxicants are added to the wells. The cells plus toxicants are incubated for 24 h. Day 2: Cells are stained with calcein-AM and Hoechst (H-33342) for 30 min before imaging with a high content imaging microscope. Quantification of migration and viability is done by high content imaging analysis.
With `O=S(=O)(O)C(F)(F)C(F)(F)C(F)(F)C(F)(F)C(F)(F)C(F)(F)F` the outcome was “inactive”. With `O=S(=O)(O)C(F)(F)C(F)(F)C(F)(F)C(F)(F)F` the outcome was “inactive”. For `CO/C=C(/C(=O)OC)c1ccccc1COc1cccc(C(F)(F)F)n1`, the outcome was “inactive”. For `CCOP(=S)(OCC)SCSC(C)(C)C`, the outcome was “inactive”.
